According to PubChem BioAssay (NCATS):
Inconclusive results are not listed. Where a call stands in place of a potency, no number is given. The source made the active and inactive calls. Calls come from the whole dose curve; as a rule, active = well fitted inhibition curve with a large enough effect; inconclusive = small, poorly fitted or top-dose-only effect; inactive = flat fitted curve, though single readings scatter.

How the values were obtained:
Experiment in all cases: qHTS profiling for inhibitors of Plasmodium falciparum proliferation (AID 504749); note: nearly all actives have a fitted effect of over 60% in size
Conditions in all cases: P. falciparum in erythrocytes, SYBR Green DNA, 72 h; series mostly up to 28.7 µM
CP260 = test system: CP260
In short: (§1)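 SYBR Green fluorescence (ex 485 nm, em 535 nm) reports parasite DNA after 72 h compound exposure of infected red cells at 0.3% parasitemia, 2.5% hematocrit; signal normalized to 0.29 uM artemisinin and vehicle wells.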

CP262 = test system: CP262
In short: as §1

CP265 = test system: CP265
In short: as §1

CP268 = test system: CP268
In short: as §1

CP269 = test system: CP269
In short: as §1

CP286 = test system: CP286
In short: as §1

CP291 = test system: CP291
In short: as §1

CP297 = test system: CP297
In short: as §1

CP305 = test system: CP305
In short: as §1

CP266 = test system: CP266
In short: as §1
Potency is the fitted concentration of half-maximal effect.

COc1ccc2c3c1O[C@H]1C(=O)CC[C@H]4[C@@H](C2)N(C)CC[C@]314 was tested, and the Potency (CP260) was “inactive”, the Potency (CP262) was “inactive” and the Potency (CP265) was “inactive”. The Potency (CP268) was “inactive”, the Potency (CP269) was “inactive” and the Potency (CP286) was “inactive”. The Potency (CP291) was “inactive”, the Potency (CP297) was “inactive” and the Potency (CP305) was “inactive”.

With CCN(CC)C(=O)/C(Cl)=C(\C)OP(=O)(OC)OC the Potency (CP260) was “inactive”, the Potency (CP262) was “inactive” and the Potency (CP265) was “inactive”. The Potency (CP286) was “inactive” and the Potency (CP297) was 13.5 µM (active).

In the case of C[CH2][Hg][S]c1ccccc1C(=O)O, the Potency (CP260) was 1 µM (active), the Potency (CP265) was 1.41 µM (active) and the Potency (CP266) was 4.26 µM (active). For the same compound, the Potency (CP268) was 3.79 µM (active), the Potency (CP269) was 1.69 µM (active) and the Potency (CP286) was 1.41 µM (active). The Potency (CP291) was 3.79 µM (active), the Potency (CP297) was 1.69 µM (active) and the Potency (CP305) was 3.79 µM (active).

In the case of S=C(S)N1CCNCC1, the Potency (CP262) was “inactive”, the Potency (CP265) was “inactive” and the Potency (CP266) was “inactive”. For the same compound, the Potency (CP268) was “inactive”, the Potency (CP269) was “inactive” and the Potency (CP286) was “inactive”. The Potency (CP291) was “inactive”, the Potency (CP297) was “inactive” and the Potency (CP305) was “inactive”.

For O=[N+]([O-])c1cc(I)c(O)c(I)c1, the Potency (CP260) was “inactive”, the Potency (CP262) was “inactive” and the Potency (CP265) was “inactive”. For the same compound, the Potency (CP268) was “inactive”, the Potency (CP269) was “inactive” and the Potency (CP286) was “inactive”. For the same compound, the Potency (CP291) was “inactive”, the Potency (CP297) was “inactive” and the Potency (CP305) was “inactive”.

In the case of CCCCCCCCCC(=O)O[C@H]1CC[C@H]2[C@@H]3CCC4=CC(=O)CC[C@]4(C)[C@H]3CC[C@]12C, the Potency (CP262) was “inactive”, the Potency (CP265) was “inactive” and the Potency (CP266) was “inactive”. The Potency (CP268) was “inactive”, the Potency (CP269) was “inactive” and the Potency (CP291) was “inactive”. For the same compound, the Potency (CP297) was “inactive” and the Potency (CP305) was “inactive”.

For OC(c1ccccc1)(c1ccccc1)C1CN2CCC1CC2 (configuration not stated), the Potency (CP262) was “inactive”, the Potency (CP265) was “inactive” and the Potency (CP268) was “inactive”. For the same compound, the Potency (CP269) was “inactive”, the Potency (CP286) was “inactive” and the Potency (CP291) was “inactive”. For the same compound, the Potency (CP305) was “inactive”.

With COc1ccc2c(c1OC)C(=O)OC2C1c2cc3c(cc2CCN1C)OCO3 (configuration not stated) the Potency (CP260) was “inactive”, the Potency (CP265) was “inactive” and the Potency (CP286) was “inactive”.

For CCOc1ccc2c3c1O[C@H]1[C@@H](O)C=C[C@H]4[C@@H](C2)N(C)CC[C@@]341, the Potency (CP260) was “inactive”, the Potency (CP265) was “inactive” and the Potency (CP266) was “inactive”. The Potency (CP286) was “inactive” and the Potency (CP297) was 15.1 µM (active).

F/C(COc1ccc2c(c1)[nH]c1ccccc12)=C1/CN2CCC1CC2 was tested, and the Potency (CP260) was 5.62 µM (active), the Potency (CP262) was “inactive” and the Potency (CP265) was 8.91 µM (active). For the same compound, the Potency (CP286) was 7.08 µM (active).

With O=C1CN=C(c2ccccc2)c2cc(Cl)ccc2N1CC1CC1 the Potency (CP262) was “inactive”, the Potency (CP265) was “inactive” and the Potency (CP266) was “inactive”. For the same compound, the Potency (CP268) was “inactive”, the Potency (CP269) was “inactive” and the Potency (CP291) was “inactive”. The Potency (CP297) was “inactive” and the Potency (CP305) was “inactive”.

COC([CH2][Hg])CNC(=O)c1ccccc1OCC(=O)O (configuration not stated) was tested, and the Potency (CP262) was “inactive”, the Potency (CP265) was “inactive” and the Potency (CP266) was “inactive”. The Potency (CP268) was “inactive”, the Potency (CP269) was “inactive” and the Potency (CP286) was “inactive”. The Potency (CP291) was “inactive”, the Potency (CP297) was “inactive” and the Potency (CP305) was “inactive”.

In the case of [N-]=[N+]=CC(=O)OCC(N)C(=O)O (configuration not stated), the Potency (CP262) was “inactive”, the Potency (CP265) was “inactive” and the Potency (CP266) was “inactive”. For the same compound, the Potency (CP268) was “inactive”, the Potency (CP269) was “inactive” and the Potency (CP286) was “inactive”. The Potency (CP291) was “inactive”, the Potency (CP297) was “inactive” and the Potency (CP305) was “inactive”.

CCCN1CCCC2Cc3[nH]ncc3CC21 (configuration not stated) was tested, and the Potency (CP260) was “inactive”, the Potency (CP265) was “inactive” and the Potency (CP286) was “inactive”.
